Results reported in PubChem BioAssay AID463173 (ICCB-Longwood Screening Facility, Harvard Medical School, 2010).
Hit rate of the full screen: of about 52,000 compounds, about 4,300 (8.3%) were called active. The sample holds actives, similar compounds and a random draw of the others, so the mix is not that of the screen. Rule as the data show it: active = survival mostly below about 52% (no sharp cut-off); inactive = mostly above about 56%.

These compounds were tested on DeltatarO mutant (assay: growth inhibition of S. aureus wild type versus tarO mutant, primary screen, teichoic acid synthesis inhibitors, RN4220, OD600 (AID 463173)). Details: OD600, 18 h, stronger effect = lower value, screened at 18.75 µg/mL (by protocol).
`Cc1ccc(NC(=O)C2CCCN(S(=O)(=O)c3ccc4c(c3)oc(=O)n4C)C2)cc1Cl` (stereo unspecified) was tested, and the survival was 76% (inactive). With `CCCCN(Cc1ccccc1)C(=O)c1oc(=O)c2ccccc2c1-c1ccc(C)cc1` the survival was 8% (active). With `COc1ccc(-c2noc(C3CC(=O)N(c4cc(C)cc(C)c4)C3)n2)cc1` (stereo unspecified) the survival was 91% (inactive). With `Cc1nc(N2CCCC2)c2c(C(=O)Nc3cccc(Cl)c3)c(C)oc2n1` the survival was 20% (active). With `CCCOc1ccc(CNC(=O)C2CCN(c3nc4ccccc4nc3C(F)(F)F)CC2)cc1` the survival was 75% (inactive). For `CCCc1cnc2c(c1SCC(=O)N1CCC(C)CC1)c(=O)n(C)c(=O)n2C`, the survival was 96% (inactive). For `CCCCSCc1ccc(C(=O)O)o1`, the survival was 77% (inactive). `COc1ccc(CCNC(=O)c2c(O)nc3ccccn3c2=O)cc1OC` was tested, and the survival was 54% (inactive). For `Cc1c(NS(=O)(=O)c2cccc(C(=O)O)c2)c(=O)n(-c2ccccc2)n1C`, the survival was 67% (inactive). In the case of `COc1ccc(N2CCN(C(=O)CS(=O)(=O)c3cccc4nsnc34)CC2)cc1`, the survival is reported as 107% (inactive). `CCOC(=O)c1sc2nc(C)n(CC(=O)Nc3cccc(Cl)c3)c(=O)c2c1C` was tested, and the survival was 71% (inactive). In the case of `Cc1ccc(Oc2coc3cc(OCC(=O)NC4CCCCC4)ccc3c2=O)cc1`, the survival is reported as 55% (inactive). For `CCOc1ccc(CCNC(=O)CCCc2nnc3n(C)c(=O)c4sccc4n23)cc1OCC`, the survival was 93% (inactive). `COc1ccc(NS(=O)(=O)c2cnc(N)nc2)cc1Cl` was tested, and the survival was 67% (inactive). With `O=C(COc1ccccc1[N+](=O)[O-])N1CCC(c2nc3ccccc3o2)CC1` the survival was 79% (inactive). In the case of `Cc1csc2nc(CCNS(=O)(=O)c3ccccc3)cn12`, the survival is reported as 79% (inactive). `Nc1c(C(=O)Nc2cccc(Cl)c2)sc2nc3c(cc12)CN(Cc1ccccc1)CC3` was tested, and the survival was 69% (inactive). With `COc1ccc(Nc2cc(C(=O)NCc3ccccc3)c3ccccc3n2)cc1` the survival was 97% (inactive). For `CC(C)Oc1ccc(CNC(=O)c2cc3cccc4c3n2CC(C)S4)cc1` (stereo unspecified), the survival was 91% (inactive). For `O=C(Cc1ccccc1)N=Nc1c(O)[nH]c2ccccc12`, the survival was 91% (inactive). For `CCN(c1ccccc1)S(=O)(=O)c1nnc(NC(=O)C(C)(C)C)s1`, the survival was 49% (inactive). `COc1ccc(CC(=O)NCc2nc3cccnc3n2Cc2ccc(C)cc2)cc1` was tested, and the survival was 92% (inactive). `O=C(Nc1nnc(S(=O)(=O)N2CCCc3ccccc32)s1)c1cccc(Cl)c1` was tested, and the survival was 3% (active). `CC1=C(C(=O)Nc2ccccc2)C(c2cccc(Cl)c2)n2nc(SCC(=O)c3ccc(C)cc3)nc2N1` (stereo unspecified) was tested, and the survival was 52% (active). For `COc1ccc(NC(=O)CN(C)S(=O)(=O)c2cnc[nH]2)cc1`, the survival was 95% (inactive). In the case of `O=C(CSc1nc2c([nH]c3ccccc32)c(=O)n1-c1ccc(Cl)cc1)c1ccccc1`, the survival is reported as 94% (inactive). For `Cc1ccc(-c2nn3c(-c4ccc(C)cc4)nnc3c3ccccc23)cc1`, the survival was 20% (active). For `CN(C)c1ccc(CNC(=O)C2CCN(c3nc4ccccc4[nH]3)CC2)cc1`, the survival was 63% (inactive). For `Cc1cccc(Cc2c(C)nc3nc(SCC(=O)NC4CCCCC4)nn3c2C)c1`, the survival was 40% (active). With `COc1ccc(S(=O)(=O)N2CCN(S(=O)(=O)c3ccccc3)CC2)cc1` the survival was 87% (inactive). With `Cc1ccccc1-n1c(SCC(=O)N(C(C)C)C(C)C)nnc1-c1cccnc1` the survival was 99% (inactive). In the case of `CCn1c(=O)cc(SCC(=O)NCc2ccc(C)cc2)c2ccccc21`, the survival is reported as 84% (inactive). With `O=c1[nH]c(SCc2ccc(Br)cc2)nc2c1CCCC2` the survival was 52% (inactive). `Cc1nc2ccccc2n1C(C)c1ccccc1` (stereo unspecified) was tested, and the survival was 77% (inactive). With `COc1cc(C=Nc2ccc3[nH]c(=O)[nH]c3c2)ccc1OC(C)=O` the survival was 85% (inactive). `Cn1nc(CC(=O)Nc2ccc(N3CCN(C(=O)OC(C)(C)C)CC3)cc2)c2ccccc2c1=O` was tested, and the survival was 84% (inactive). `CCSc1nnc2c(n1)OC(c1ccc(OC)cc1OC)N(C(C)=O)c1ccccc1-2` (stereo unspecified) was tested, and the survival was 58% (active). With `CNS(=O)(=O)c1cn(CC(=O)N2CCN(c3ccc(Cl)cc3)CC2)cc1S(=O)(=O)NC` the survival was 106% (inactive). For `COc1ccc(CCNC(=O)c2ccc3c(c2)N(Cc2cccc(Cl)c2)C(=O)CS3)cc1OC`, the survival was 54% (active). For `O=C1CC(c2cccc(O)c2)c2c(nc(SCc3ccccc3F)[nH]c2=O)N1` (stereo unspecified), the survival was 106% (inactive). In the case of `COc1ccc(/C=C(\C#N)c2nc3ccccc3c(=O)[nH]2)cc1OC`, the survival is reported as 86% (inactive). `CC(=O)c1ccc(Nc2nc3ccccc3nc2-n2nc(C)cc2C)cc1` was tested, and the survival was 44% (active). For `COc1ccc(NC(=O)c2sc3nc[nH]c(=O)c3c2C)cc1Cl`, the survival was 99% (inactive). In the case of `Cc1ccc2nc(-c3ccc(C)c(NC(=O)Cc4ccccc4)c3)oc2c1`, the survival is reported as 77% (inactive). `O=C(Nc1ccc(F)cc1F)C1CCN(c2ncccn2)CC1` was tested, and the survival was 58% (inactive). For `CC1=C(C(=O)N2CCN(c3ccc(Cl)cc3)CC2)C2(CCC(C)CC2)OC1=O` (stereo unspecified), the survival was 121% (inactive). With `Cc1cc(C)cc(OCC(=O)Nc2c(C(=O)c3ccccc3)oc3ccccc23)c1` the survival was 92% (inactive). With `O=C(NCCc1nc2ccccc2n1CCOc1ccc(Cl)cc1)C1CCCCC1` the survival was 36% (active). `Cc1ccc(COC(=O)c2[nH]c3c(c2C)C(=O)CC(c2ccc(N(C)C)cc2)C3)cc1` (stereo unspecified) was tested, and the survival was 77% (inactive). For `CC1CCc2nc3ncn(Cc4cccc(F)c4)c(=O)c3cc2C1` (stereo unspecified), the survival was 102% (inactive). `CCN1CCN(C(c2ccccc2)c2c(O)cc(C)n(CCOC)c2=O)CC1` (stereo unspecified) was tested, and the survival was 84% (inactive). In the case of `Cc1oc2ncn(CC(C)C)c(=O)c2c1C(=O)Nc1ccc(Cl)cn1`, the survival is reported as 86% (inactive). With `Cc1ccc2c(c1)-c1c(cnn1CC(=O)N1CCN(c3cc(Cl)ccc3C)CC1)CO2` the survival was 49% (inactive). `COc1ccccc1CCNC(=O)Cc1c(C)c2cc3c(C)coc3cc2oc1=O` was tested, and the survival was 68% (inactive). For `Cc1cc(C)c(NC(=O)CSc2nncn3c2cc2oc(C)cc23)c(C)c1`, the survival was 65% (inactive). `CCn1cc(C(=O)N2CCN(c3ccc(C)cc3)C(C)C2)c(=O)c2cc(S(=O)(=O)N3CCCC3)ccc21` (stereo unspecified) was tested, and the survival was 87% (inactive). With `CC(C)(C)C(=O)CSc1nc2ccsc2c(=O)n1Cc1ccccc1F` the survival was 126% (inactive). With `O=C(Nc1ccc(Cl)cc1)c1ccc2oc(=O)n(Cc3ccccc3)c2c1` the survival was 67% (inactive). In the case of `Fc1ccc(-c2noc3ncnc(NCc4ccc(Cl)cc4)c23)cc1`, the survival is reported as 84% (inactive). In the case of `CCOC(=O)c1ccc(NC(=O)c2nsc3ccccc23)cc1`, the survival is reported as 60% (inactive). In the case of `Cc1c(NC(=O)C(C)(C)Oc2ccc(Cl)cc2)cccc1-c1nc2ncccc2o1`, the survival is reported as 19% (active). For `Cc1cccc(/C=C(\C#N)c2nc3ccccc3c(=O)[nH]2)c1`, the survival was 91% (inactive). `COc1ccc(-c2noc(CSc3nnc(C)n3-c3ccc(C)cc3)n2)cc1` was tested, and the survival was 57% (active). With `COc1cc(C(=O)Nc2ccc(Cl)c(-c3nc4ncccc4o3)c2)cc(OC)c1OC` the survival was 123% (inactive). For `Cc1ccccc1OCCn1cc(C(=O)c2ccco2)c2ccccc21`, the survival was 44% (inactive). `COc1ccc(NC(=O)C(Cc2ccccc2)NS(=O)(=O)c2ccc3c(c2)CCN3C(C)=O)cc1` (stereo unspecified) was tested, and the survival was 72% (inactive). `CCOc1ccc(NC(=O)Cn2nc3c(cc2=O)CC(C)CC3)cc1` (stereo unspecified) was tested, and the survival was 98% (inactive). For `CCN1CCN(c2csc3ccc(C)cc3c2=O)CC1`, the survival was 74% (inactive). `CC(C)n1c(=O)c2oc3ccccc3c2n(CC(=O)Nc2ccccc2Cl)c1=O` was tested, and the survival was 60% (inactive). With `CCc1ccc(NC(=O)CCCn2nc(C)c3c(C)n(-c4ccccc4)nc3c2=O)cc1` the survival was 81% (inactive). In the case of `COc1ccc(CNC(=O)C2=C(C)C(=O)OC23CCCCC3)cc1`, the survival is reported as 82% (inactive). For `CCCOc1cccc(C(=O)N(Cc2sccc2C)C2CCS(=O)(=O)C2)c1` (stereo unspecified), the survival was 110% (inactive). `Cc1ccc(C(Nc2ccccn2)c2ccc3cccnc3c2O)cc1` (stereo unspecified) was tested, and the survival was 1% (active). In the case of `Cc1cccc(C)c1Nc1c(-c2ccc(O)cc2)nc2sccn12`, the survival is reported as 28% (active). For `COc1ccc(CCNC(=O)c2ccc(-n3c(C)cc4c3CCC(C)C4)cc2)cc1OC` (stereo unspecified), the survival was 52% (active). In the case of `CCn1nc(-c2ccccc2)c(-c2ccccc2)c(C(=O)Nc2nc(C)c(C(C)=O)s2)c1=O`, the survival is reported as 53% (inactive). With `O=C(O)C1CSC(c2cccs2)N1` (stereo unspecified) the survival was 83% (inactive). In the case of `CCOc1ccccc1N(CC)C(=O)c1cc2c(=O)n(CC)c3ccccc3c2s1`, the survival is reported as 121% (inactive). With `Cc1ccc(Cl)cc1NC(=O)c1csnn1` the survival was 78% (inactive). In the case of `CCOC(=O)c1c(NC(=O)c2cc(-c3ccc(Cl)cc3)on2)sc2c1CCCC2`, the survival is reported as 68% (inactive). `COc1ccccc1N1CCN(c2ncnc3c2cnn3C)CC1` was tested, and the survival was 83% (inactive). With `CC(C)(C)c1ccc(-c2nc(NC(=O)CSc3ncnc4sc5c(c34)CCCC5)ns2)cc1` the survival was 57% (active). In the case of `CCOC(=O)C1CCN(C(=O)c2c(C)nn(-c3ccc(F)cc3)c2-n2cccc2)CC1`, the survival is reported as 66% (inactive). In the case of `CCSc1nnc2c(n1)OC(c1ccc(C)s1)Nc1ccccc1-2` (stereo unspecified), the survival is reported as 71% (inactive). In the case of `Cc1cccc(C)c1NC(=O)c1ccc2c(c1)nnn2C1CCCC1`, the survival is reported as -5% (active). For `Cc1ccc(CNc2oc(-c3ccc(COc4ccc(C)cc4)o3)nc2C#N)cc1`, the survival was 65% (inactive). For `CCc1cnc2c(c1SCc1cc(OC)cc(OC)c1)c(=O)n(C)c(=O)n2C`, the survival was 75% (inactive). For `CCOC(=O)CN1C(=O)N(c2ccc(C)c(C)c2)S(=O)(=O)c2ccccc21`, the survival was 80% (inactive). With `Cc1nc(N2CCCC2)c2c(C(=O)N3CCN(c4cc(Cl)ccc4C)CC3)c(C)oc2n1` the survival was 102% (inactive). For `COc1ccc(OC)c(CNC(=O)c2cc(=O)[nH]c3ccc(S(=O)(=O)N4CCCCC4C)cc23)c1` (stereo unspecified), the survival was 6% (active). In the case of `CCn1c2ccccc2c2cc(NC(=O)COc3cc(C)ccc3C)ccc21`, the survival is reported as 29% (active). For `COc1ccc(-c2nnn(CC(=O)N(Cc3ccccc3)C(C)C(=O)NC3CCCC3)n2)cc1OC` (stereo unspecified), the survival was 84% (inactive). In the case of `CCc1ccccc1NC(=O)Nc1nnc(N(C)Cc2ccccc2)s1`, the survival is reported as 60% (inactive). With `Cc1ccc(-n2ncc(C(=O)NCc3ccc4c(c3)OCO4)c2C2CCN(C(=O)OC(C)(C)C)CC2)c(C)c1` the survival was 92% (inactive). For `COc1cc(OC)cc(C(=O)Nc2cc3c(cc2N2CCCCC2)n(C)c(=O)n3C)c1`, the survival was 83% (inactive). In the case of `COc1ccc(NC(=O)N2CCc3c(sc4c3CCCC4)C2c2ccc(F)cc2)cc1` (stereo unspecified), the survival is reported as 101% (inactive).
